# This is a sample that favours compounds with a hit; in the whole collection about 1.2% have one here.
# NOD2 RIPK2 PPI – inhibitors of human NOD2-RIPK2 interaction | actives 0.38% (n = 360,000) | inhibition, % at 4.98 µM | AID 624267 | O43353 | CHO BLA complementation NOD2-RIPK2, CCF4 ratio; in the data active = inhibition above about 21%;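 also: 0% = vehicle only and 100% = reference blocker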
# TLR4-MyD88 BLA – inhibitors of human TLR4-MyD88 binding; O00206+Q99836; HeLa CL3-4 TLR4/MyD88 BLA complementation, FRET ratio; inhibition, % at 8.4 µM; actives 0.18% (n = 200,000); in the data active = inhibition above about 25%;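 also: 0% = vehicle and 100% = reference inhibitor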
# Neddylation inh – inhibitors of human cullin neddylation | P61081+Q13564 | TR-FRET cullin neddylation, biochemical | inhibition, % at 25 µM | actives 0.58% (n = 360,000); in the data active = inhibition above about 36%
# TLR9-MyD88 block – blocks human TLR9 binding to MyD88; Q9NR96+Q99836; CHO BLA complementation TLR9-MyD88, CCF4 FRET ratio; inhibition, % at 4.98 µM; actives 0.21% (n = 340,000); AID 504734;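 active = inhibition above the mean over all tested compounds plus 3 SD, cut at about 21% in these data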;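 also: 0% = DMSO only wells and 100% = clavulanate BLA inhibitor control wells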
# GC-A act – GC-A (human) enzyme activation. P16066. HEK293 GC-A cells, cGMP TR-FRET, EC30 ANP; 0% at EC30 ANP, 100% saturating ANP. activation, % at 10 µM. actives 0.14% (n = 370,000); in the data active = activation above about 40%
# GC-B act – GC-B (human) receptor activation. HEK293-GC-B cells, CNP EC30, cGMP TR-FRET; 0% at EC30 CNP, 100% saturating CNP. actives 0.11% (n = 370,000). AID 1920062. P20594. activation, % at 10 µM;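 active = activation at 10 µM reaching about 35% in either raw or pattern-adjusted values, limit read from the data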
# Target sequence (P20594 whole entry, looked up): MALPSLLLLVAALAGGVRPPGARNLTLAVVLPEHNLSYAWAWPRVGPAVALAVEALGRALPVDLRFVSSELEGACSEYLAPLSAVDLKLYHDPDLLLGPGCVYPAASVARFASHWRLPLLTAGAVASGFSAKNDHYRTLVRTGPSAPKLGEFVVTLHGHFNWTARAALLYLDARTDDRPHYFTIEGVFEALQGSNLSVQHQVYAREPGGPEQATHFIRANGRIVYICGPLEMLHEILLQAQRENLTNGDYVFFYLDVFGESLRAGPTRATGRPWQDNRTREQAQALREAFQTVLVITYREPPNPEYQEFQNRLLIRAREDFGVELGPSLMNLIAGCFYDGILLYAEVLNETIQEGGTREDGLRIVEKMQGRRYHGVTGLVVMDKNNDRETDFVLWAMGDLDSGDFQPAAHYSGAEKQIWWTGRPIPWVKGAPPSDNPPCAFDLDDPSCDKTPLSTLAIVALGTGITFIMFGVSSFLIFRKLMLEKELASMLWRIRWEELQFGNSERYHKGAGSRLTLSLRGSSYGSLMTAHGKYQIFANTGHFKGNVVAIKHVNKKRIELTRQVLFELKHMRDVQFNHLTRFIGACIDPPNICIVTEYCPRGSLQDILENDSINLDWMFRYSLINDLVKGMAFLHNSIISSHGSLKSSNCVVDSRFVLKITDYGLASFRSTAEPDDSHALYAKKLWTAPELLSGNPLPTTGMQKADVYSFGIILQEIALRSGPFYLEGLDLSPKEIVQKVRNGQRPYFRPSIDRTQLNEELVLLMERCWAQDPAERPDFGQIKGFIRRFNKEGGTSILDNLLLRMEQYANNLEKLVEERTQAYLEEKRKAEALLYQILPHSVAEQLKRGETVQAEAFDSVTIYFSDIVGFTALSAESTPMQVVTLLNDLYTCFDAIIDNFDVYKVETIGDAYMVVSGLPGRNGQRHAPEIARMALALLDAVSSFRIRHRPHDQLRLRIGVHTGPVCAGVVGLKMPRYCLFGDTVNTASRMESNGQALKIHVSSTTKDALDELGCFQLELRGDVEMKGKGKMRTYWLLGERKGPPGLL
# * marks the source's active call; other numbers are inactive results; nt = not tested or not shown.
SMILES,NOD2 RIPK2 PPI,TLR4-MyD88 BLA,Neddylation inh,TLR9-MyD88 block,GC-A act,GC-B act
O=C(CCN1CCN(c2ccccc2)CC1)c1ccc(Cl)cc1,8,nt,-1,-4,44*,-4
N#Cc1ccc(NC(=O)COC(=O)CSc2nnc(-c3ccc(Cl)cc3)o2)cc1,1,-3,8,-1,62*,-10
COC(=O)c1ccc(COc2ccc3c(C)c(C)c(=O)oc3c2C)o1,nt,14,nt,nt,nt,nt
Cn1c(=O)n(Cc2ccccc2)c(=O)c2c1nc1n2CCCN1CCc1ccccc1,-3,-3,9,-5,30,43*
O=C(Nc1cccc(-c2cn3ccccc3n2)c1)c1cccc(Cl)c1,9,-7,41*,-10,-6,3
Nc1nccnc1C(=O)OCC(=O)NCCc1ccc(S(N)(=O)=O)cc1,-7,nt,63*,-3,1,-3
CCOC(=O)c1c(-c2ccc(C)o2)csc1NC(=S)NC(=O)c1cccs1,0,-7,-3,-3,29,37*
COc1cc(C=Cc2nnc3c4ccccc4cnn23)cc(OC)c1OC,-10,nt,-183,-7,5,0
COc1ccc(-n2c(SCC(=O)c3ccc4ccccc4c3)nnc2-c2ccccc2)cc1,nt,nt,nt,nt,-3,-7
CCOC(=O)c1cccc(NC(=O)CS(=O)(=O)Cc2nc(-c3cccc(OC)c3)oc2C)c1,-4,2,-100,-9,25,37*
CCSc1nc2c(c(-c3ccc(C)o3)c1C#N)CCCC2,2,-3,-3,-1,1,2
O=C(c1ccc(C#Cc2ccccc2)cc1)N1CCC(O)CC1,nt,nt,nt,nt,10,-5
O=C1OCCC1Sc1nc2cc(Cl)ccc2s1 (configuration not stated),-6,7,0,-3,38,54*
CCC(=O)Nc1ccc(SC#N)cc1C,2,0,5,-1,nt,nt
CCOc1ccc2[nH]c(=O)c(CN(CCO)C(=O)c3ccc(Br)cc3)cc2c1,-4,2,29,2,12,-8
Cn1c(=O)n(Cc2ccccc2)c(=O)c2c1nc1n2CCCN1Cc1ccccc1,5,3,2,6,4,10
CC(=O)OC[C@H]1O[C@@H](Oc2cc(O)cc3oc(-c4ccc(O)cc4)cc(=O)c23)[C@H](O[C@@H]2O[C@@H](C)[C@H](O)[C@@H](O)[C@H]2O)[C@@H](O)[C@@H]1O,-13,nt,37*,-7,3,2
S=C(Nc1ccc(Br)cc1)OCCN1CCCC12CCC(c1ccccc1)CC2 (configuration not stated),nt,nt,nt,nt,3,-1
Cn1c(=O)c2c(nc(NCC3CCCO3)n2Cc2ccccc2)n(C)c1=O (configuration not stated),-6,-3,-4,-5,28,29
Cc1ccccc1C1C(C#N)=C2N=C(N)c3ccccc3N2C2=C1C(=O)CCC2 (configuration not stated),-7,nt,-17,7,28,38*
CCOC(=O)N1CCN(C(=O)CSCC(=O)Nc2nc(-c3ccc(Cl)s3)cs2)CC1,-3,1,-17,0,42*,-7
O=S(=O)(c1cccs1)N1CCN(CC(O)COC2CCCc3ccccc32)CC1 (configuration not stated),-1,1,0,1,2,1
CCOC(=O)CCSc1nc(-c2ccc3c(c2)OCO3)cc(C(F)(F)F)c1C#N,2,-13,-51,-6,42*,22
CCN(CC)CC(C)(C)C(=O)/C=C/c1ccc(/C=C/C(=O)C(C)(C)CN(CC)CC)cc1,84*,nt,10,21,-7,0
Cc1ccc2cc(C#N)c(N3CCN(C)CC3)nc2c1,-10,-11,32,9,2,-7
SMILES,NOD2 RIPK2 PPI,TLR4-MyD88 BLA,Neddylation inh,TLR9-MyD88 block,GC-A act,GC-B act
O=C(CCN1CCN(c2ccc([N+](=O)[O-])cc2)CC1)c1ccc(Cl)cc1,2,nt,-20,5,63*,-9
C=Cc1ncc(OC)c2c1[nH]c1ccccc12,-12,nt,58*,-7,nt,nt
Cc1ccc(Nc2nc(C)nc3c2oc2ccccc23)cc1,-2,nt,37*,-5,11,-7
COc1ccc(S(=O)(=O)N(CC(=O)O)c2ccccc2)cc1,0,15,-3,8,6,0
Cc1cc2c(s1)c1cnn(Cc3c(Cl)ccc(C)c3F)c(=O)c1n2C,nt,nt,nt,nt,2,-9
COc1cccc2cc(-c3ccccc3)c(=O)oc12,-2,1,8,9,-2,-2
NC(=O)C1(Nc2ccc(-c3ccc(Br)cc3)cc2)CCCC1,-2,nt,-81,1,52*,-4
c1cc2c3c(cccc3c1)NC1(CCC3(CC1)Nc1cccc4cccc(c14)N3)N2,-7,nt,58*,4,-41,-6
O=C(O)CCc1ccc(-c2ccc(Cl)cc2)o1,5,7,-5,-15,45*,-2
O=C(Nc1c(-c2ccccc2)nc2ncccn12)C1CC1,nt,nt,nt,nt,7,-1
Cn1c(=O)c2c(nc(NC3CCCCC3)n2Cc2ccccc2)n(C)c1=O,-12,-13,3,0,79*,54*
COc1ccc(C2NC(=O)c3sc4nc(C)c(C(C)=O)c(-c5ccc(Cl)cc5)c4c3N2)cc1 (configuration not stated),1,5,-164,-2,46*,31
O=c1cc(-c2ccccc2)oc2cc(O)c(O)c(O)c12,-12,nt,-30,0,-2,-7
Clc1ccccc1Cn1ccc2ccc(-c3ccc4ccn(Cc5ccccc5Cl)c4c3)cc21,nt,nt,nt,nt,5,-1
Cc1onc(-c2ccccc2)c1C(=O)Nc1ccncc1,-10,9,1,8,1,3
COc1cc(C2C(C(C)=O)=C(O)C(=O)N2Cc2ccccc2)ccc1O (configuration not stated),-9,nt,-2,-1,5,1
O=C(Cc1ccc(-n2c(=O)c3ccccc3n(Cc3ccccc3Cl)c2=O)cc1)NCC1CCCO1 (configuration not stated),-11,9,-4,-1,53*,62*
O=C(CCn1cnc(-c2ccccc2)c1-c1ccccc1)N/N=C/c1ccccc1O,3,-4,54*,6,-11,-6
Cc1ccc(-c2c(C(=O)NC3CCCC3)oc(=O)c3ccccc23)cc1,nt,nt,nt,nt,-16,-8
COc1ccc(C(=O)NC(=S)NNC(=O)c2ccccc2C)cc1,-10,nt,41*,4,1,2
CCn1cnc2c1c(=O)n(Cc1ccc(C(=O)OC)cc1)c(=O)n2Cc1ccccc1,-3,nt,5,-2,-13,35*
CC(=O)N1CCN(C(=S)c2ccc(-c3ccc(Cl)cc3)o2)CC1,6,-1,-15,9,43*,48*
